# Inconclusive results are not listed. Activity calls are given as the source filed them. How the source made its calls: active means hit-call score of the fitted dose curve at least 0.9, where 1 is the maximum; inconclusive means response in the unintended direction; inactive means score below 0.9.
# Experiment: CLD_ACTIN_48hr: CellzDirect (CLD) Gene Expression Assay for Baseline Control (Actin) at 48 hours (AID 2283702)
# Method: CLD_48hr is a cell-based, multiplexed-readout assay that uses hepatocyte, a human liver primary cell, with measurements taken at 48 hours after chemical dosing in a 96-well plate.CLD_ACTIN_48hr is one of 16 assay component(s) measured or calculated from the CLD_48hr assay. It is designed to make measurements of mRNA induction, a form of inducible reporter, as detected with chemiluminescence signals by Quantitative Nuclease Protection Assay (qNPA) technology.Data from the assay component CLD_ACTIN_48hr was analyzed at the endpoint, CLD_ACTIN_48hr, in the positive analysis fitting direction relative to DMSO as the negative control and baseline of activity. Using a type of inducible reporter, gain-of-signal activity can be used to understand changes in the reporter gene as they relate to the gene ACTA1. Furthermore, this assay endpoint can be referred to as a secondary readout, because this assay has produced multiple assay endpoints where this one serves a background control function. To generalize the intended target to other relatable targets, this assay endpoint is annotated to the background measurement intended target family, where subfamily is baseline control.
# Human hepatocyte cultures were treated daily for two consecutive days with fresh dosing solutions containing appropriate concentrations of the 320 ToxCast chemicals (chemical identities were blinded to CellzDirect and other ToxCast collaborators), vehicle control (0.2% DMSO), and positive control inducers as summarized in Table 1. Due to the large number of treatment groups and chemicals examined, the ToxCast chemicals were divided into two groups (spanning two independent cultures of hepatocytes from separate donor preparations (Hu778: ToxCast plates 1 and 2; Hu776: ToxCast plates 3 and 4). Each preparation of human hepatocyte cultures was treated with respective vehicle control, medium only control, set of six positive controls/reference chemicals for the five hepatic receptor pathways, and a subset of eight of the ToxCast chemicals (indoxacarb, pyrithiobac-sodium, norflurazon, cyhalofop-butyl, methomyl, thiram, acetochlor, and propiconazole). These replicate data, coupled with internal replicates designed within the blinded ToxCast chemical library, provided additional data to evaluate interindividual differences between hepatocyte preparations and their potential impact on chemical profiles.Cell morphology and integrity were evaluated using phase-contrast microscopy as an indicator of hepatocyte cell health (Tyson & Green, 1987). Cultures for each treatment group (i.e., media, vehicle [0.2% DMSO], positive control inducers [multiple concentrations], and the ToxCast chemicals [multiple concentrations]) were observed and cell morphology was assessed relative to vehicle control cultures at each harvest time point (0, 6, 24, or 48 h). […] Images were evaluated at the conclusion of the study to assess changes in cell integrity and account for the effects of chemical exposure on uncharacteristic changes in concentration-dependent gene expression profiles. The results from these determinations of apparent cytotoxicity were annotated (yes/no) alongside the corresponding qNPA data for reference.At the conclusion of each treatment period, hepatocyte cultures (96-well) were washed with 1 volume of HBSS, lysed by addition of 25 ul ArrayPlate lysis buffer (HTG, Tucson, AZ), and 70 ul/well of Denaturation Oil, denatured by incubation at 95C for 10 min, and frozen at approximately -70C until analysis by nuclease protection assay (qNPA) (Roberts et al., 2007). For qNPA analysis, cell lysates were thawed at 50C for approximately 30 min, qNPA probes were added, and samples were incubated at 95C for 10 min to begin the detection process by denaturing the target RNA, dissociating the duplexes and secondary structure hybridization. At the conclusion of the hybridization period, S1 nuclease reagent was added to each sample to digest all nonprotected nucleotides at 50C for 60-90 min. […]
row,SMILES,outcome
1,O=C(O)C1(C(=O)Nc2ccc(Cl)cc2Cl)CC1,inactive
2,CCC(O)=C1C(=O)CC(C(=O)O)CC1=O (stereo unspecified),inactive
3,CCOC(=O)C(C)Oc1ccc(Oc2nc3ccc(Cl)cc3o2)cc1 (stereo unspecified),inactive
4,CCCN(CCC)C(=O)SCC,inactive
5,COC(=O)c1ccccc1S(=O)(=O)NC(=O)Nc1nc(OC(F)F)cc(OC(F)F)n1,inactive
6,CCCOC(=O)NCCCN(C)C,inactive
7,CSC(=O)c1cccc2nnsc12,inactive
8,CCCCCOC(=O)COc1cc(N2C(=O)C3=C(CCCC3)C2=O)c(F)cc1Cl,inactive
9,CCCCOC(=O)C(C)Oc1ccc(Oc2ccc(C(F)(F)F)cn2)cc1 (stereo unspecified),inactive
10,CCOC(=O)C(C)Oc1ccc(Oc2cnc3cc(Cl)ccc3n2)cc1 (stereo unspecified),inactive
11,CCCOC(=O)c1ccc(C(=O)OCCC)nc1,inactive
12,COCCO,inactive
13,N#CSCSc1nc2ccccc2s1,inactive
14,COC(=O)c1ccc(I)cc1S(=O)(=O)NC(=O)Nc1nc(C)nc(OC)n1,inactive
15,COC(=O)c1c(Cl)nn(C)c1S(=O)(=O)NC(=O)Nc1nc(OC)cc(OC)n1,inactive
16,CCC(C)OC(=O)N1CCCCC1CCO (stereo unspecified),inactive

row,SMILES,outcome
1,COc1c(Cl)ccc(Cl)c1C(=O)O,inactive
2,OB(O)O,inactive
3,CC(C)(c1ccc(O)cc1)c1ccc(O)cc1,inactive
4,S=C([S-])NCCNC(=S)[S-].[Mn+2],inactive
5,C#CCOC(=O)[C@@H](C)Oc1ccc(Oc2ncc(Cl)cc2F)cc1,inactive
6,CCSC(=O)N(CC(C)C)CC(C)C,inactive
7,CCOC(=O)COc1cc(-n2ncc(C(F)(F)F)c(C)c2=O)c(F)cc1Cl,inactive
8,COC(=O)c1ccc(CNS(C)(=O)=O)cc1S(=O)(=O)NC(=O)Nc1nc(OC)cc(OC)n1,inactive
9,CCOC(=O)[C@H](C)Oc1ccc(Oc2nc3ccc(Cl)cc3o2)cc1,inactive
10,CCNc1nc(N)nc(Cl)n1,inactive
11,Cc1nn(C)c(Oc2ccccc2)c1C=NOCc1ccc(C(=O)OC(C)(C)C)cc1,inactive
12,CC1(C)C(C=C(Cl)Cl)C1C(=O)OCc1cccc(Oc2ccccc2)c1 (stereo unspecified),inactive
13,COC(=O)c1ccccc1C(=O)O,inactive
14,C=CCOC(Cn1ccnc1)c1ccc(Cl)cc1Cl (stereo unspecified),inactive
15,Oc1ccc(C(c2ccc(O)cc2)C(Cl)(Cl)Cl)cc1,inactive

# Source: PubChem BioAssay (EPA / NIEHS)
